CHRM1 agonist – human M1 muscarinic receptor agonists, primary screen, Fluo-8 calcium fluorescence, CHO-K1 cells, HTS; Muscarinic acetylcholine receptor M1 (Homo sapiens), P11229; CHO-K1 hM1, agonist mode; 0% DMSO, 100% acetylcholine EC100; activation, % at 3 µM; hit rate 0.33% among 360,000; AID 588814, 2011;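 active = activation above the run's mean compound activation plus 3 SD, cut at about 16% in these data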;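 note: peak over basal fluorescence ratio within a 140 s kinetic read after compound addition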
Target sequence (P11229 whole entry, looked up): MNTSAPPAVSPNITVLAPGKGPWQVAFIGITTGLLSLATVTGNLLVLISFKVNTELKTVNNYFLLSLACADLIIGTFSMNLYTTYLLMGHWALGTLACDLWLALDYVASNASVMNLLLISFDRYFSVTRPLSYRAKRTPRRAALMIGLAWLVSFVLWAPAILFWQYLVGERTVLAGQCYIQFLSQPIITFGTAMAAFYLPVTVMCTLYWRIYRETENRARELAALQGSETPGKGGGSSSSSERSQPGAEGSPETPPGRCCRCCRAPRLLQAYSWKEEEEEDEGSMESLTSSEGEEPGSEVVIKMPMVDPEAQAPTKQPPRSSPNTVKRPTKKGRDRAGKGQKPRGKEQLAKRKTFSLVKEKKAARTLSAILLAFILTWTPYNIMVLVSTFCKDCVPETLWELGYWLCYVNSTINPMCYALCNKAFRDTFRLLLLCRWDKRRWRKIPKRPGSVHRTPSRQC
M1 PAM parental – nonselective calcium activators in parental CHO-K1 cells, primary screen, counter-screen for M1 PAM project, cell-based, Fluo-8 calcium fluorescence, full deck, 1536-well | activation, % at 3 µM | hit rate 0.02% among 360,000 | ATP EC20; 0% at ATP EC20, 100% at ATP max | AID 602247, 2012;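 active = activation above the run cutoff, the mean activation of all test compounds plus 3 SD, cut at about 40% in these data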;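 note: peak over basal fluorescence ratio in a 140 s read after ATP addition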
CHRM1 antagonist – human M1 muscarinic receptor antagonists, primary screen, CHO-K1 cells, Fluo-8 calcium fluorescence, 1536-well; CHO-K1 hM1, ACh EC80 antagonist; inhibition, % at 3 µM; hit rate 1.3% among 360,000; Muscarinic acetylcholine receptor M1 (Homo sapiens), P11229;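 active = percent inhibition above its own plate's cutoff, namely the mean of that plate's compound wells plus 3 SD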;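 note: peak over basal fluorescence ratio during 140 s after agonist addition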
CHO-K1 Ca antag – M1 antagonist counterscreen hit in parental CHO-K1 cells; AID 602250; hit rate 0.6% among 360,000; inhibition, % at 3 µM; ATP-induced calcium, Fluo-8 fluorescence;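 active = inhibition above a per-plate cutoff, the plate's mean sample inhibition plus 3 SD, cut at about 24% in these data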
M1 ag parental – counter-screen for M1 agonists: effect in parental CHO-K1 cells | Fluo-8 calcium fluorescence; scaled to maximal ATP response, vehicle zero | activation, % at 3 µM | hit rate 0.48% among 360,000 | AID 602248, 2012; in the data active = activation above about 15%;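 note: untransfected CHO-K1 host cells lacking M1 receptor as counterscreen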
CHRM1 PAM – human M1 muscarinic receptor positive allosteric modulators, primary screen, CHO-K1 cells, Fluo-8 calcium fluorescence, 1536-well; Muscarinic acetylcholine receptor M1 (Homo sapiens), P11229; CHO-K1 hM1, ACh EC20; 0% = ACh EC20, 100% = maximal ACh; activation, % at 3 µM; hit rate 0.088% among 360,000; in the data active = activation above about 19%, passing the limit was not always enough
Hits are given with their value. Compounds with a hit are over-represented: about 2.3% of the library has one in this group of screens.

O=C(c1cccc2ccccc12)C1CCCN(C2CCC2)C1 (stereo unspecified) was read as CHRM1 agonist 16.5, M1 PAM parental inactive, CHRM1 antagonist 26.4, CHO-K1 Ca antag inactive, M1 ag parental inactive and CHRM1 PAM inactive.
C[N+]1(C)C2CCC1CC(OC(=O)c1c[nH]c3ccccc13)C2 (stereo unspecified) was read as CHRM1 agonist inactive, M1 PAM parental inactive, CHRM1 antagonist inactive, CHO-K1 Ca antag inactive, M1 ag parental inactive and CHRM1 PAM inactive.
`c1ccc(CN2COC3CCCCCC32)cc1` (stereo unspecified) gave CHRM1 agonist inactive, M1 PAM parental inactive, CHRM1 antagonist inactive, CHO-K1 Ca antag inactive, M1 ag parental inactive and CHRM1 PAM inactive.
N[C@@]1(C(=O)O)CC[C@@H](C(=O)O)C1 was read as CHRM1 agonist inactive, M1 PAM parental inactive, CHRM1 antagonist inactive, CHO-K1 Ca antag inactive, M1 ag parental inactive and CHRM1 PAM inactive.
`COc1ccc(C(=O)C2CCCN(Cc3cccc(C)n3)C2)c(OC)c1` (stereo unspecified) gave CHRM1 agonist inactive, M1 PAM parental inactive, CHRM1 antagonist 46.0, CHO-K1 Ca antag inactive, M1 ag parental inactive and CHRM1 PAM inactive.
For CC(C)CCn1c(N)c(C(=O)NCc2cccs2)c2nc3ccccc3nc21 the results were CHRM1 agonist inactive, M1 PAM parental inactive, CHRM1 antagonist inactive, CHO-K1 Ca antag inactive, M1 ag parental inactive and CHRM1 PAM inactive.
Screening COc1cc(Br)cc(CN2CCN(C)CC2)c1O returned CHRM1 agonist inactive, M1 PAM parental inactive, CHRM1 antagonist 59.3, CHO-K1 Ca antag inactive, M1 ag parental inactive and CHRM1 PAM inactive.
CCc1ccc(NC(=O)CN2CC(c3ccccc3)CC2=O)cc1 (stereo unspecified) was read as CHRM1 agonist inactive, M1 PAM parental inactive, CHRM1 antagonist inactive, CHO-K1 Ca antag inactive, M1 ag parental inactive and CHRM1 PAM inactive.
For Cc1cccc(-n2c(O)c(C=NCCN3CCNCC3)c(=O)[nH]c2=S)c1 the results were CHRM1 agonist 52.7, M1 PAM parental inactive, CHRM1 antagonist inactive, CHO-K1 Ca antag inactive, M1 ag parental inactive and CHRM1 PAM inactive.
COc1cccc(N2CCN(Cc3ccc(Cl)cc3)CC2)c1 was read as CHRM1 agonist inactive, M1 PAM parental inactive, CHRM1 antagonist inactive, CHO-K1 Ca antag inactive, M1 ag parental inactive and CHRM1 PAM inactive.
`COc1cccc(C(c2nnnn2C(C)(C)C)N2CCC3(CC2)C(=O)NCN3c2ccccc2)c1OC` (stereo unspecified) gave CHRM1 agonist inactive, M1 PAM parental inactive, CHRM1 antagonist inactive, CHO-K1 Ca antag inactive, M1 ag parental inactive and CHRM1 PAM inactive.
`CCN(CC)CCCOC(=O)C(OC)(c1ccccc1)c1ccccc1` gave CHRM1 agonist inactive, M1 PAM parental inactive, CHRM1 antagonist 99, CHO-K1 Ca antag inactive, M1 ag parental inactive and CHRM1 PAM inactive.
Screening Nc1c2c(nc3sc4c(c13)CCCC4)CCCCC2 returned CHRM1 agonist inactive, M1 PAM parental inactive, CHRM1 antagonist 35.9, CHO-K1 Ca antag inactive, M1 ag parental inactive and CHRM1 PAM inactive.
CCN1/C(=C/C=C/C2=[N+](CC)c3ccccc3C2(C)C)C(C)(C)c2ccccc21 was read as CHRM1 agonist 460.4, M1 PAM parental inactive, CHRM1 antagonist 100.3, CHO-K1 Ca antag 94.9, M1 ag parental 437.1 and CHRM1 PAM inactive.
For CCCCOc1ccc(CN2CCN(CCO)CC2)cc1 the results were CHRM1 agonist inactive, M1 PAM parental inactive, CHRM1 antagonist 33.0, CHO-K1 Ca antag inactive, M1 ag parental inactive and CHRM1 PAM inactive.
CCOC(=O)CSc1ccc(C(=O)N2CCC3(CC2)OCCO3)cc1[N+](=O)[O-] was read as CHRM1 agonist inactive, M1 PAM parental inactive, CHRM1 antagonist inactive, CHO-K1 Ca antag inactive, M1 ag parental inactive and CHRM1 PAM inactive.
Screening C[N+]1(C)C2CC[C@H]1CC(OC(=O)C(CO)c1ccccc1)C2 (stereo partly specified) returned CHRM1 agonist inactive, M1 PAM parental inactive, CHRM1 antagonist 100, CHO-K1 Ca antag inactive, M1 ag parental inactive and CHRM1 PAM inactive.
CC(C)CNC(=O)c1c(N)n(Cc2ccc3c(c2)OCO3)c2nc3ccccc3nc12 was read as CHRM1 agonist inactive, M1 PAM parental inactive, CHRM1 antagonist 41, CHO-K1 Ca antag inactive, M1 ag parental inactive and CHRM1 PAM inactive.
Screening CCCCCCn1c(O)c(/C=N/N2CCCCCC2)c(=O)[nH]c1=O returned CHRM1 agonist inactive, M1 PAM parental inactive, CHRM1 antagonist inactive, CHO-K1 Ca antag inactive, M1 ag parental inactive and CHRM1 PAM inactive.
`O=[N+]([O-])c1nccn1CC(O)CN1CC1` (stereo unspecified) gave CHRM1 agonist inactive, M1 PAM parental inactive, CHRM1 antagonist inactive, CHO-K1 Ca antag inactive, M1 ag parental inactive and CHRM1 PAM inactive.
`COc1ccc(N2C(=O)NC(=O)/C(=C\c3cn(C)c4ccccc34)C2=O)cc1` gave CHRM1 agonist inactive, M1 PAM parental inactive, CHRM1 antagonist inactive, CHO-K1 Ca antag 42.0, M1 ag parental 31.7 and CHRM1 PAM inactive.
For CN1C2CCC1C(COC(=O)c1ccccc1)C(O)C2 (stereo unspecified) the results were CHRM1 agonist inactive, M1 PAM parental inactive, CHRM1 antagonist inactive, CHO-K1 Ca antag inactive, M1 ag parental inactive and CHRM1 PAM inactive.
Screening S=C(NCCc1ccccc1)N1Cc2cc(Br)ccc2-n2nncc2C1 returned CHRM1 agonist inactive, M1 PAM parental inactive, CHRM1 antagonist inactive, CHO-K1 Ca antag 26.9, M1 ag parental inactive and CHRM1 PAM inactive.
Screening COc1cc(C(=O)OC2C[C@H]3CC[C@@H](C2)N3C)ccc1O (stereo partly specified) returned CHRM1 agonist inactive, M1 PAM parental inactive, CHRM1 antagonist inactive, CHO-K1 Ca antag inactive, M1 ag parental inactive and CHRM1 PAM inactive.
O=c1c2ccccc2nc(/C=C/c2ccc3c(c2)OCO3)n1-c1cccc(O)c1 was read as CHRM1 agonist inactive, M1 PAM parental inactive, CHRM1 antagonist inactive, CHO-K1 Ca antag 25.8, M1 ag parental inactive and CHRM1 PAM inactive.
CN1/C(=C\C=Nc2ccccc2)C(C)(C)c2ccccc21 was read as CHRM1 agonist inactive, M1 PAM parental inactive, CHRM1 antagonist inactive, CHO-K1 Ca antag inactive, M1 ag parental inactive and CHRM1 PAM inactive.
